# Test system: hN + hpA co-culture (H1 iNGN2 human neurons + human primary astrocytes)
# Assay: presynaptic density (SYNAPSIN1 puncta per MAP2 neurite area), Z-score vs DMSO controls; higher = more presynaptic puncta (synapse-promoting)
# Settings: 3 µM; 72 h
# 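Note: immunostained co-cultures imaged by high-content microscopy, Z-score per plate against mean and SD of 0.1% DMSO wells, compounds added on differentiation day 18, analysed day 21.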
row,Structure (SMILES),presynaptic density (Z-score)
1,Cc1nnc(C(=O)NC(C)(C)c2nc(C(=O)NCc3ccc(F)cc3)c(O)c(=O)n2C)o1 [Raltegravir (MK-0518)],-0.683
2,O=C(O)c1ccc(Nc2ncc3c(n2)-c2ccc(Cl)cc2C(c2c(F)cccc2F)=NC3)cc1,-0.286
3,CCN(CC)CC(=O)Nc1c(C)cccc1C,0.846
4,CCCN[C@H]1CCc2nc(N)sc2C1 [Pramipexole],0.794
5,CN1CC(=O)N2[C@H](c3ccc4c(c3)OCO4)c3[nH]c4ccccc4c3C[C@@H]2C1=O [Tadalafil],-0.533
6,CCN(CC)CCCC(C)Nc1nc(C)cc(Nc2ccc3nc(C)cc(N)c3c2)n1 (configuration not stated),-0.607
7,O=C(NCc1ccccc1)c1csc(Nc2ccncn2)n1 [Thiazovivin],0.74
8,"O=[N+]([O-])c1ccc2c(c1)S(=O)(=O)C=C2 [6-Nitrobenzo[b]thiophene 1,1-dioxide]",0.915
9,COc1cc(N2CCC(N)CC2)ccc1Nc1ncc(Cl)c(-c2c[nH]c3ccccc23)n1,-0.26
10,C[C@]1(c2nc3c(C(N)=O)cccc3[nH]2)CCCN1 [Veliparib (ABT-888)],0.43
11,Cc1c(Cc2ccc3ccccc3n2)c2cc(F)ccc2n1CC(=O)O,-1.02
12,O=c1ncn2nc(Sc3ccc(F)cc3F)ccc2c1-c1c(Cl)cccc1Cl,0.626
13,C=C1C(=O)OC2C=C(C)CCC=C(C)CCC12 (configuration not stated),0.309
14,C/C(=C\C(=O)Nc1ccccc1C(=O)O)c1ccc2ccccc2c1,-1.34
15,O=c1ncccn1[C@@H]1O[C@H](CO)[C@@H](O)[C@H]1O [Zebularine],-0.579
16,O=C(NC(Cc1cc(=O)[nH]c2ccccc12)C(=O)O)c1ccc(Cl)cc1 (configuration not stated),-0.611
17,C=CCn1c(=O)c2cnc(Nc3ccc(N4CCN(C)CC4)cc3)nc2n1-c1cccc(C(C)(C)O)n1,1.16
18,COCCOc1ccc2c(c1)ncn2-c1ccc2cccc(N3CCC(N)CC3)c2n1,-0.271
19,NC(=O)c1ccc(I)c([N+](=O)[O-])c1,-1.09
20,CN1CCN(c2nc(C3=C(c4c[nH]c5ccccc45)C(=O)NC3=O)c3ccccc3n2)CC1 [AEB071 (Sotrastaurin)],-0.719
21,COc1cc2c(cc1Cc1cccc(Cl)c1F)c(=O)c(C(=O)O)cn2[C@H](CO)C(C)C [Elvitegravir (GS-9137],0.597
22,C[C@@H](O[C@H]1OCCN(Cc2n[nH]c(=O)[nH]2)[C@H]1c1ccc(F)cc1)c1cc(C(F)(F)F)cc(C(F)(F)F)c1 [Aprepitant],0.895

# Reference: the supplement of paper PMC10121225
